# The supplement of paper PMC6411743
# ± gives the standard deviation of the averaged measurements. About 5,400 targets were measured; listed, in parts, are those with the largest changes and a random draw of the rest.
# Biological target: T1, UniProt Q8TD55|Q8TD55-2
# T1 sequence (whole entry): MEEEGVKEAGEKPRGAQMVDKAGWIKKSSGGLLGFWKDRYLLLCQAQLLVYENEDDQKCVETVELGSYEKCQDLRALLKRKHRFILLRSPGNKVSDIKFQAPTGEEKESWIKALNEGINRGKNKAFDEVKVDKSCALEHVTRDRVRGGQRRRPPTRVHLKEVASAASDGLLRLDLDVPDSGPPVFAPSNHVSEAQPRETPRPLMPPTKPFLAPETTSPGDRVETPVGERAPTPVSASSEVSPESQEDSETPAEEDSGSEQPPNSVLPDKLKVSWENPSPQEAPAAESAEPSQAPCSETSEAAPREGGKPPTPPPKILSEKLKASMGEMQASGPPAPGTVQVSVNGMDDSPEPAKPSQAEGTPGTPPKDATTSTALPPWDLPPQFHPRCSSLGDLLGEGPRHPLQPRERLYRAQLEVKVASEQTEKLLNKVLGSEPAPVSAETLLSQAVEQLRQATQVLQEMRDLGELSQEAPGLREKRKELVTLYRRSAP
# Experiment: NP40-soluble protein abundance relative to vehicle (solubility fold change) (ratio); higher = more soluble protein in presence of GTP
# Description: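 Solubility proteome profiling in Jurkat crude lysate. Lysate was treated with Mg-GTP (0.1-10 mM) for 10 min at room temperature and 3 min at 37 °C, then solubilised with 0.8% NP40 and benzonase, followed by ultracentrifugation. Proteins were quantified by TMT10 LC-MS/MS; the value is the NP40-soluble abundance relative to the NP40-processed vehicle, from 3 independent experiments.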
structure (smiles),measurement,setting,value
Nc1nc2c(ncn2[C@@H]2O[C@H](COP(=O)(O)OP(=O)(O)OP(=O)(O)O)[C@@H](O)[C@H]2O)c(=O)[nH]1 [guanosine triphosphate],NP40-soluble protein abundance,concentration: 0.1mM,1.07 ± 0.12
same,NP40-soluble protein abundance,concentration: 0.5mM,0.933 ± 0.0094
same,NP40-soluble protein abundance,concentration: 1mM,1.12 ± 0.072
same,NP40-soluble protein abundance,concentration: 2mM,0.933 ± 0.018
same,NP40-soluble protein abundance,concentration: 4mM,0.96 ± 0.072
same,NP40-soluble protein abundance,concentration: 6mM,0.918 ± 0.046
same,NP40-soluble protein abundance,concentration: 8mM,0.943 ± 0.13
same,NP40-soluble protein abundance,concentration: 10mM,1.03 ± 0.097
